Assay results: PMC4336329 (PLoS ONE, 2015)
The campaign covered roughly 310,000 compounds. About 14,000 (4.5%) showed an effect of 50% or more. Effects have a minus sign here. This is one part of a sample in which strong results are shown more often than they occur.

Target: human ether-à-go-go-related gene (hERG) potassium channel (human, UniProt Q12809)
Experiment: primary screen, population patch clamp on CHO cells stably expressing hERG; higher = less effect of the substance
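Further: peak tail current of the secondary pulse compared with the same well before compound.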

Chain of human ether-à-go-go-related gene (hERG) potassium channel (Q12809 whole entry, looked up): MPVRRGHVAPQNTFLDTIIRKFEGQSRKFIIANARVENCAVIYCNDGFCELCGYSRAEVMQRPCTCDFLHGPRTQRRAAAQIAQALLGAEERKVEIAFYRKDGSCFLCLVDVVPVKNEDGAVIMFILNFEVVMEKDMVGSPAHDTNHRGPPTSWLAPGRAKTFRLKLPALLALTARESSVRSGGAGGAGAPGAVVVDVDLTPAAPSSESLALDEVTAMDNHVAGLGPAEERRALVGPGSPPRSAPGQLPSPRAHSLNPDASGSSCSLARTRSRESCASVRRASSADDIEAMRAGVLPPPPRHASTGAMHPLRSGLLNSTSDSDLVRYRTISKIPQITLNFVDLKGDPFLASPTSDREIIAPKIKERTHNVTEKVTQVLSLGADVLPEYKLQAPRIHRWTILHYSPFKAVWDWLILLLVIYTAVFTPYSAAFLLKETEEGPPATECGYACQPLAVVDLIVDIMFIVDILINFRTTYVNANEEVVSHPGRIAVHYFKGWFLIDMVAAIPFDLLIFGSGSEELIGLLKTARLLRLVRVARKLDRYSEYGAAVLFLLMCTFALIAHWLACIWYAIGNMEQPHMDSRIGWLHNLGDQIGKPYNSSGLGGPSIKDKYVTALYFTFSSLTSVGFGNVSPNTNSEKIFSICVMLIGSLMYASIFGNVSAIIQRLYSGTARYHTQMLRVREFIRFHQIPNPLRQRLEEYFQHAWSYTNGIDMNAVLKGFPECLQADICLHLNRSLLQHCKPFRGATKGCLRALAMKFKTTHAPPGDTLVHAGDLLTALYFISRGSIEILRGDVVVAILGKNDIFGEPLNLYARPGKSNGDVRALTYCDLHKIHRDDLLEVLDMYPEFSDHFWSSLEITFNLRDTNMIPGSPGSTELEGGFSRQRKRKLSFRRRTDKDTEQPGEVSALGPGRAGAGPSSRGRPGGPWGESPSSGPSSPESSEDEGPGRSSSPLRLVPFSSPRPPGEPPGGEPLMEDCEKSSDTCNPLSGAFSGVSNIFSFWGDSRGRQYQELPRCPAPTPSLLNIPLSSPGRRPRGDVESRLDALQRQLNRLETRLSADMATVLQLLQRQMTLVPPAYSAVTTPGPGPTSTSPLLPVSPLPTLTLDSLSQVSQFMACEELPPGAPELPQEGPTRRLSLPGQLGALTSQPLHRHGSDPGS

Row | SMILES | hERG current change (%, negative = inhibition) at 10uM [%]
1 | COc1ccccc1CNC(=O)c1cccc(S(=O)(=O)N(C)c2ccccc2)c1 | -23.5
2 | COc1ccc(NC(=O)CN2CCN(S(=O)(=O)c3ccc(Cl)cc3)CC2)cc1 | -79.7
3 | Cc1ccc(C2=NN(CCC(=O)NCCC(C)C)C(=O)CC2)cc1 | -24.5
4 | Cc1cc(NCCCn2ccnc2)n2nc(-c3ccc(Cl)cc3)cc2n1 | -74.6
5 | C=CCNC(=O)C1CC(=O)N(c2ccc(Br)cc2)C1 (centres unmarked) | -7.08
6 | Cc1ccc2c(C)c(C(=O)N3CCN(C4CCS(=O)(=O)C4)CC3)oc2c1C (centres unmarked) | -4.49
7 | CN(CC1CCCN(CCc2ccc(Cl)cc2)C1)C(=O)C(=O)c1ccco1 (centres unmarked) | -74.5
8 | COc1ccc(NC(=O)C2CCCN(c3cnccn3)C2)c(OC)c1 (centres unmarked) | 21.4
9 | COc1cc(OC)cc(C(=O)OCCCOC(=O)c2cc(OC)cc(OC)c2)c1 | 24.6
10 | CCOc1ccc(/C=C/C(=O)CCC(=O)O)cc1 | 13.5
11 | O=C(Nc1ccccc1)Nc1ccncc1 | 6.4
12 | Cc1cccc(C2c3[nH]c4ccccc4c3CCN2C(=O)c2ocnc2C)n1 (centres unmarked) | -10.5
13 | COc1ccc(O)c(CN2CCCC(C(=O)Nc3cccc(-n4cccn4)c3)C2)c1 (centres unmarked) | -14.9
14 | CCN(CC)c1ccc(NC(=O)CN(C)Cc2cccs2)cc1 | 6.07
15 | O=C(COc1ccc(Br)cc1Br)NC1CCCC1 | 12.9
16 | Cc1cc(C(=O)CCl)c(C)n1CCc1ccc(F)cc1 | 27.2
17 | CC(NC(=O)c1ccc(S(=O)(=O)N(C)C)cc1)c1ccccc1 (centres unmarked) | 0.971
18 | Cn1ncn2c(=O)c3c(nc12)-c1ccccc1CC31CCCC1 | 1.56
19 | COCCn1c(-c2ccc(OC(F)(F)C(F)C(F)(F)F)cc2)nc2c1c(=O)[nH]c(=O)n2CC(C)C (centres unmarked) | -19.5
20 | C=CCn1c(O)c(C(C)=NC2CC2)c(=O)[nH]c1=O | 9.27
21 | COc1ccc(N2CC(NC(=O)c3cccc4ccccc34)CC2=O)cc1OC (centres unmarked) | -2.85
22 | CCn1c(SCc2cccc(C)c2)nnc1-c1ccccc1 | -32.9

Row | SMILES | hERG current change (%, negative = inhibition) at 10uM [%]
23 | Cc1cc([N+](=O)[O-])ccc1NC(=O)c1sc2ncn(CC(=O)N3CCOCC3)c(=O)c2c1C | -0.176
24 | CCOC(=O)[C@@H]1[C@H]2COc3ccc(Br)cc3[C@H]2N2C(=O)N(c3ccc(Br)cc3)C(=O)[C@]12C | 7.88
25 | O=C(Nc1ccccc1Cl)C1(c2ccccc2)CC1(Cl)Cl (centres unmarked) | -0.213
26 | Cc1cc(Cl)ccc1OCc1cn2cccnc2n1 | -17.5
27 | Cc1nnsc1S(=O)c1ccc(Br)cc1 (centres unmarked) | -1.16
28 | Cc1n[nH]c(=O)c2c(NC(=O)CSc3cc(Cl)ccc3Cl)oc(C)c12 | -10.9
29 | Cc1ccc(NC(=O)C2CCC(CNC(=O)[C@@H]3Cc4ccccc4CN3)CC2)cc1 (some centres unmarked) | -25.8
30 | CCCNc1c(NS(=O)(=O)c2ccc(C(C)(C)C)cc2)c(=O)oc2ccccc12 | 10.8
31 | COc1ccc(-n2c(COc3ccccc3)nnc2SCc2ccc(C#N)cc2)cc1 | -39.4
32 | CN(C)c1ccc(/C=C/c2ccc3ccccc3[n+]2C)cc1.[I-] | -59.9
33 | Cc1cc(OCc2nc3ccccc3s2)ccc1N | -1.17
34 | S=C(NCCN1CCOCC1)Nc1ccc(Cl)cc1 | 5.48
35 | Cc1ccc(C2(c3ccccc3)NC(=O)N(CC(=O)NC3(C#N)CCCC3)C2=O)cc1C (centres unmarked) | -63.4
36 | CCN(CC)C(=O)CC(c1ccc2c(c1)OCO2)c1c(O)cc(OC)cc1OC (centres unmarked) | -2.77
37 | O=C(NC1CCCCC1)c1cc([N+](=O)[O-])ccc1N1CCCC1 | -0.526
38 | Cc1cc(C)c2nc(N3CCN(C(=O)c4ccco4)CC3)sc2c1 | -28.5
39 | N=c1c(S(=O)(=O)c2ccccc2)cc2c(=O)n3ccccc3nc2n1Cc1cccnc1 | -59.2
40 | C=CCNC(=O)c1cc2c(=O)n3cc(C)ccc3nc2nc1NCC1CCCO1 (centres unmarked) | -73
41 | COc1cc(OC)c(OC)cc1CNCCc1cccc(F)c1.O=C(O)C(=O)O | -15.2
42 | CC(C)CC[n+]1ccccc1/C=C/c1ccc(N(C)C)cc1.[I-] | -71.3
43 | O=C(N/N=C/c1cccnc1)c1ccc(NC(=O)c2cccc(Cl)c2)cc1 | 15.3
44 | COc1ccc(CC(=O)NCc2nnc(SCC(=O)Nc3nccs3)n2C)cc1 | 17.3

Row | SMILES | hERG current change (%, negative = inhibition) at 10uM [%]
45 | CC(=O)c1ccc(OCC(=O)NCc2ccc(F)cc2)cc1 | -11.5
46 | CCCCn1c(SCC(=O)NCCOC)nc2ccc(N3CCOCC3)cc2c1=O | -2.94
47 | CSc1nc2sccc2c(=O)[nH]1 | 32.8
48 | CC(=O)c1sc2nc(-c3ccc(C)cc3)c3c(c2c1N)CCCC3 | 2.68
49 | C/C(=N\Nc1ccc(S(N)(=O)=O)cc1[N+](=O)[O-])c1cccs1 | 25.7
50 | COC(=O)c1ccccc1NC(=O)NCc1ccccn1 | -6.01
51 | O=C(NNC(=O)c1ccccc1Br)c1cccc(Cl)c1 | -7.94
52 | O=C(NC1CCSc2ccccc21)c1cccc([N+](=O)[O-])c1 (centres unmarked) | -21.1
53 | NC(=O)CCCn1c(C(=O)c2cc(Cl)c(N)c(Cl)c2)c2ccc(C(F)(F)F)cc2[n+]1[O-] | -41.1
54 | O=C(/C=C/c1ccc([N+](=O)[O-])cc1)N1CCN(Cc2ccccc2)CC1 | -66.8
55 | Cc1cc2nnc(SC3CCCCN(C(=O)c4ccc(F)cc4)C3=O)n2c2ccccc12 (centres unmarked) | -13.2
56 | Cc1ccc(NC(=O)NNC(=O)C2CC(c3cccnc3)=NO2)cc1 (centres unmarked) | 4.19
57 | Cc1ccccc1OCCCCn1c(CO)nc2ccccc21 | -45.1
58 | COc1ccccc1NC(=O)c1ccc(Cl)c(S(=O)(=O)NCc2ccco2)c1 | -37.7
59 | COc1ccc(C[C@H]2CN3C(=NC[C@H]3C)N2CCNC(=O)CCC2CCCCC2)cc1 | -69
60 | CC(=O)C(C)Oc1ccc2c3c(c(=O)oc2c1)CCCCC3 (centres unmarked) | 2.1
61 | COc1ccc(-c2nc3c(=O)n(C)c(=O)[nH]c3n2CCc2ccccc2)cc1 | 22.1
62 | C=CCn1c(CCNC(=O)c2cccs2)nnc1SCC(=O)Nc1cccc(F)c1 | -34.6
63 | CCOC(=O)c1cnc2c(C)cccc2c1Nc1ccc(N2CCOCC2)cc1 | 8.24
64 | CCC(=NCCCN(CC)CC)c1c(O)n(C2CCCCC2)c(=O)[nH]c1=O | -52.9
65 | COc1ccc(NS(=O)(=O)c2cccc(C(=O)NCC3(N4CCOCC4)CCCCC3)c2)cc1 | -36.7
66 | Cc1ccc(-n2cc(CNCCCN3CCCC3=O)c(-c3ccc(F)cc3)n2)cc1 | -72.1

Row | SMILES | hERG current change (%, negative = inhibition) at 10uM [%]
67 | Cc1nn(Cc2ccc(Cl)cc2)c(C)c1NC(=O)Cn1nc([N+](=O)[O-])c(Cl)c1C | 2.42
68 | O=C(NCC1CCCO1)c1ccc(Cn2c(=S)[nH]c3ccccc3c2=O)cc1 (centres unmarked) | 18.2
69 | CCOc1ccc(N2C(=O)C3ON(c4ccccc4)C(c4cccs4)C3C2=O)cc1 (centres unmarked) | 7.35
70 | COc1cc(CNC(C)(C)CO)cc(Br)c1OCc1ccccc1.Cl | -17.2
71 | COc1ccc(CCNC(=O)c2ccc(Cl)c(S(=O)(=O)N3CCCC3)c2)cc1 | -56.6
72 | COc1ccc(Cl)cc1Nc1nc(N)c2ccccc2n1.Cl | 20.4
73 | CCOC(=O)CN(C(=O)CNC(=O)c1ccco1)C(C(=O)NC1CCCCC1)c1cccnc1 (centres unmarked) | 12.2
74 | COc1ccccc1N(C(=O)c1ccco1)C(C(=O)NC1CCCC1)c1cccnc1 (centres unmarked) | -0.441
75 | C=CCc1ccc(OC(=O)c2ccccc2)c(OC)c1 | 5.73
76 | CC(=O)N1CCN(C(=O)c2cccc(S(=O)(=O)N3CCN(c4ccc(F)cc4)CC3)c2)CC1 | -20.1
77 | COc1cc(Nc2c3c(nc4ccccc24)CCC3)cc(OC)c1OC | -60
78 | O=C(c1ccccc1-c1nc(-c2ccc(F)cc2)no1)N1CCCC1 | -30.8
79 | Nc1c(C(=O)NCCN2CCOCC2)c2nc3ccccc3nc2n1Cc1ccco1 | -68.8
80 | CCn1cc(C(=O)NC2CCCCC2)c(=O)c2cc(S(=O)(=O)N(C)C)ccc21 | 2.38
81 | O=C(Nc1ccc2nc(C3CC3)n(Cc3ccccc3)c(=O)c2c1)C1CC1 | -6.15
82 | CN1CCN(CCOCCOc2ccc(Br)cc2Cl)CC1.O=C(O)C(=O)O | -14.2
83 | CCOc1ccc(CNC(=O)CCC(=O)N2Cc3ccccc3Oc3ncccc32)cc1 | -51.1
84 | Cn1c(CCN2CCN(c3ccccn3)CC2)nc2cc(NC(=O)COc3ccc([N+](=O)[O-])cc3)ccc21 | -5.69
85 | COc1ccc(C2CC(c3cccs3)=NN2C(=O)COC(=O)C2CCCCC2)cc1OC (centres unmarked) | -18.1
86 | Cc1ccc(NC(=O)CSc2nnc(C3COc4ccccc4O3)o2)c(Cl)c1 (centres unmarked) | 12.5
